Binding signal data for 13 molecules are collected here from article PMC12864922, “TDP-43 directly inhibits mRNA accumulation in neurites through modulation of mRNA stability”.

The full ranking holds about 9,900 sequences; the median of “r (bound/input frequency ratio)” is about 0.7, and the highest 2% start at about 6.5. Many of the other results were omitted from the sample, so the highest values are more common in it than they were.

B1: ENSMUSG00000029636.433|Wasf3 (ssRNA)
RNA: GGGAGUUCUACAGUCCGACGAUCGCUUCGAUAUCCGCAUGCUAGGAUGGGUGGAUUGGUGGGUGAGUGGAUAGGUGAAUGGAUGAUAGGUGGUGGAUGGUUGAGUGGGUGGAUUCAUGAUGGAUGGAUGGAUGGAUGGAUGGAUGGAUGGAUGGAUGAGUGGAUGGAUAAUAGGUUGAUGGGUGGAUAGGUAGAUGAGUGAAUAGAUAGAUAUAGAUCAGUGGGAGGAUUGGAAAGUAGGUGAAUGAAUGGAUGGCAGAUAGAUGGAUCAAUUACAGAUGGAUGGAUGCAUGGAAUAGAUAGGCUCUUGCGGUCGCACUAGUGUGGAAUUCUCGGGUGUCAAGG
B2: ENSMUSG00000029636.426|Wasf3 (ssRNA)
RNA: GGGAGUUCUACAGUCCGACGAUCGCUUCGAUAUCCGCAUGCUAGUAAGUAGCUAGGUGGAUGGGUGGGUGGAUACAUGGAUGAGUGGAUGGGUGGAUUGGUGGGUGAGUGGAUAGGUGAAUGGAUGAUAGGUGGUGGAUGGUUGAGUGGGUGGAUUCAUGAUGGAUGGAUGGAUGGAUGGAUGGAUGGAUGGAUGGAUGAGUGGAUGGAUAAUAGGUUGAUGGGUGGAUAGGUAGAUGAGUGAAUAGAUAGAUAUAGAUCAGUGGGAGGAUUGGAAAGUAGGUGAAUGAAUGGAUGGCAGAUACUCUUGCGGUCGCACUAGUGUGGAAUUCUCGGGUGUCAAGG
B3: ENSMUSG00000029636.425|Wasf3 (ssRNA)
RNA: GGGAGUUCUACAGUCCGACGAUCGCUUCGAUAUCCGCAUGCUAAGGUGGGUAAGUAGCUAGGUGGAUGGGUGGGUGGAUACAUGGAUGAGUGGAUGGGUGGAUUGGUGGGUGAGUGGAUAGGUGAAUGGAUGAUAGGUGGUGGAUGGUUGAGUGGGUGGAUUCAUGAUGGAUGGAUGGAUGGAUGGAUGGAUGGAUGGAUGGAUGAGUGGAUGGAUAAUAGGUUGAUGGGUGGAUAGGUAGAUGAGUGAAUAGAUAGAUAUAGAUCAGUGGGAGGAUUGGAAAGUAGGUGAAUGAAUGGAUGGCUCUUGCGGUCGCACUAGUGUGGAAUUCUCGGGUGUCAAGG
B4: ENSMUSG00000029636.434|Wasf3 (ssRNA)
RNA: GGGAGUUCUACAGUCCGACGAUCGCUUCGAUAUCCGCAUGCUAGUGGAUUGGUGGGUGAGUGGAUAGGUGAAUGGAUGAUAGGUGGUGGAUGGUUGAGUGGGUGGAUUCAUGAUGGAUGGAUGGAUGGAUGGAUGGAUGGAUGGAUGGAUGAGUGGAUGGAUAAUAGGUUGAUGGGUGGAUAGGUAGAUGAGUGAAUAGAUAGAUAUAGAUCAGUGGGAGGAUUGGAAAGUAGGUGAAUGAAUGGAUGGCAGAUAGAUGGAUCAAUUACAGAUGGAUGGAUGCAUGGAAUAGAUAGGUGGAUGCUCUUGCGGUCGCACUAGUGUGGAAUUCUCGGGUGUCAAGG
B5: ENSMUSG00000029636.424|Wasf3 (ssRNA)
RNA: GGGAGUUCUACAGUCCGACGAUCGCUUCGAUAUCCGCAUGCUAUGGGUUAGGUGGGUAAGUAGCUAGGUGGAUGGGUGGGUGGAUACAUGGAUGAGUGGAUGGGUGGAUUGGUGGGUGAGUGGAUAGGUGAAUGGAUGAUAGGUGGUGGAUGGUUGAGUGGGUGGAUUCAUGAUGGAUGGAUGGAUGGAUGGAUGGAUGGAUGGAUGGAUGAGUGGAUGGAUAAUAGGUUGAUGGGUGGAUAGGUAGAUGAGUGAAUAGAUAGAUAUAGAUCAGUGGGAGGAUUGGAAAGUAGGUGAAUGAAUCUCUUGCGGUCGCACUAGUGUGGAAUUCUCGGGUGUCAAGG
B6: ENSMUSG00000029636.431|Wasf3 (ssRNA)
RNA: GGGAGUUCUACAGUCCGACGAUCGCUUCGAUAUCCGCAUGCUAACAUGGAUGAGUGGAUGGGUGGAUUGGUGGGUGAGUGGAUAGGUGAAUGGAUGAUAGGUGGUGGAUGGUUGAGUGGGUGGAUUCAUGAUGGAUGGAUGGAUGGAUGGAUGGAUGGAUGGAUGGAUGAGUGGAUGGAUAAUAGGUUGAUGGGUGGAUAGGUAGAUGAGUGAAUAGAUAGAUAUAGAUCAGUGGGAGGAUUGGAAAGUAGGUGAAUGAAUGGAUGGCAGAUAGAUGGAUCAAUUACAGAUGGAUGGAUGCAUCUCUUGCGGUCGCACUAGUGUGGAAUUCUCGGGUGUCAAGG
B7: ENSMUSG00000029636.422|Wasf3 (ssRNA)
RNA: GGGAGUUCUACAGUCCGACGAUCGCUUCGAUAUCCGCAUGCUAUGAGUGGAUGGGUGGGUUAGGUGGGUAAGUAGCUAGGUGGAUGGGUGGGUGGAUACAUGGAUGAGUGGAUGGGUGGAUUGGUGGGUGAGUGGAUAGGUGAAUGGAUGAUAGGUGGUGGAUGGUUGAGUGGGUGGAUUCAUGAUGGAUGGAUGGAUGGAUGGAUGGAUGGAUGGAUGGAUGAGUGGAUGGAUAAUAGGUUGAUGGGUGGAUAGGUAGAUGAGUGAAUAGAUAGAUAUAGAUCAGUGGGAGGAUUGGAAAGUCUCUUGCGGUCGCACUAGUGUGGAAUUCUCGGGUGUCAAGG
B8: ENSMUSG00000029636.423|Wasf3 (ssRNA)
RNA: GGGAGUUCUACAGUCCGACGAUCGCUUCGAUAUCCGCAUGCUAGAUGGGUGGGUUAGGUGGGUAAGUAGCUAGGUGGAUGGGUGGGUGGAUACAUGGAUGAGUGGAUGGGUGGAUUGGUGGGUGAGUGGAUAGGUGAAUGGAUGAUAGGUGGUGGAUGGUUGAGUGGGUGGAUUCAUGAUGGAUGGAUGGAUGGAUGGAUGGAUGGAUGGAUGGAUGAGUGGAUGGAUAAUAGGUUGAUGGGUGGAUAGGUAGAUGAGUGAAUAGAUAGAUAUAGAUCAGUGGGAGGAUUGGAAAGUAGGUGACUCUUGCGGUCGCACUAGUGUGGAAUUCUCGGGUGUCAAGG
B9: ENSMUSG00000029636.436|Wasf3 (ssRNA)
RNA: GGGAGUUCUACAGUCCGACGAUCGCUUCGAUAUCCGCAUGCUAGUGAGUGGAUAGGUGAAUGGAUGAUAGGUGGUGGAUGGUUGAGUGGGUGGAUUCAUGAUGGAUGGAUGGAUGGAUGGAUGGAUGGAUGGAUGGAUGAGUGGAUGGAUAAUAGGUUGAUGGGUGGAUAGGUAGAUGAGUGAAUAGAUAGAUAUAGAUCAGUGGGAGGAUUGGAAAGUAGGUGAAUGAAUGGAUGGCAGAUAGAUGGAUCAAUUACAGAUGGAUGGAUGCAUGGAAUAGAUAGGUGGAUGGGUGGUGGCUAGCUCUUGCGGUCGCACUAGUGUGGAAUUCUCGGGUGUCAAGG
B10: ENSMUSG00000032194.167|Kank2 (ssRNA)
RNA: GGGAGUUCUACAGUCCGACGAUCGCUUCGAUAUCCGCAUGCUAAGAGUAAACAGAGACUGUGAUACUGACCAAGUACAGGCGCUCGCUAUGAAGCCCAUAUGUUCCUGAUUAAGAGCUGGCUGGCCUCAGAGCACUCCCAGAACUAGCUUAAAGUGACAGGCUUUGCUGAAAUCCAAAGGGACAAAAGAGUAGUUUUAUGUUUGUGUGUUUGUUUUUAAUGCCCUGGAGCUCCUGCUGGUGACAGGAGAGACAGACAGGCUGCACCUUUCUCUAACUGGGGUUCCUUUCUGGCCCCAGGAUCUCUCUUGCGGUCGCACUAGUGUGGAAUUCUCGGGUGUCAAGG
B11: ENSMUSG00000061578.337|Ksr2|72:76 (ssRNA)
RNA: GGGAGUUCUACAGUCCGACGAUCGCUUCGAUAUCCGCAUGCUAACCAGUCACCUGCCUCCCAGGGUUCUGCCUUGCCCUUAAGCUAGGGUCCUUCAAGCAUCCACAGACUUAGACACACGUGGUAACAUGCUUGUAAUCCUGGCACUCUGGAGGCUGAGGCAGGAGGAUAACAAGUCUAGACUAUAUAUGAUUUCUGAGGGUCUGUUAGUGAAUAAGUACCUGGAUGACAUGGGACAAGUCCCAGCCUUCCCUGCUCCUGCGCUGCUCUUCCUCUUAUGGGAUAGGGUCUAGGUCAAAUGUCACUCUUGCGGUCGCACUAGUGUGGAAUUCUCGGGUGUCAAGG
B12: ENSMUSG00000061578.1309|Ksr2 (ssRNA)
RNA: GGGAGUUCUACAGUCCGACGAUCGCUUCGAUAUCCGCAUGCUAUCUGCACCCAACUGAAUCUCCCACCCUCAAGUGUACCUCUCAGGAUAUCCCCAGGCACACGAAGAUGGAAUGGAAAGCCAGUGGGUAUCUCCCACCCACUUAGAUGCUGAUGGCCUGGGACUAUAAACAGGGACAGUUGGGUCUCCUAAGGAAUAGCUUCCAGGUCCAGGAUGCUGGCAUCUCCCAGAGAGAACUCCAUCCCCUGACCACCAAGGCCUUUGUAGAAGCAGGAAUCUCUUCCUCCUGUCCCACAGCCCCCACUCUUGCGGUCGCACUAGUGUGGAAUUCUCGGGUGUCAAGG
B13: ENSMUSG00000029636.197|Wasf3 (ssRNA)
RNA: GGGAGUUCUACAGUCCGACGAUCGCUUCGAUAUCCGCAUGCUAGACUUCCCCUCUCCUGCCCUGAUCCUUUUUACCAAAUGGCGAUUCCAUAGUCCUGGCUGAGGCAGGGGCUCAAAGUCCAGUGUCUGCUUUGCAAUUCUGGAAGGACAGCUGCUUAUUUAAAUAAGUCUGUGAUAUCCGCAGGCUUGGGUUACAGGGAGGACCUUGCAGAGGGACCAGGACACUGCCUUCCCUUAGGUGCAUUAUUUACGUGGCCUGCAGCUCUUAAUAUCUCUCACUGUUUAUGAAAAGAAAGAUUCAGACUCUUGCGGUCGCACUAGUGUGGAAUUCUCGGGUGUCAAGG

TDP-43, sequence (Q13148 whole entry): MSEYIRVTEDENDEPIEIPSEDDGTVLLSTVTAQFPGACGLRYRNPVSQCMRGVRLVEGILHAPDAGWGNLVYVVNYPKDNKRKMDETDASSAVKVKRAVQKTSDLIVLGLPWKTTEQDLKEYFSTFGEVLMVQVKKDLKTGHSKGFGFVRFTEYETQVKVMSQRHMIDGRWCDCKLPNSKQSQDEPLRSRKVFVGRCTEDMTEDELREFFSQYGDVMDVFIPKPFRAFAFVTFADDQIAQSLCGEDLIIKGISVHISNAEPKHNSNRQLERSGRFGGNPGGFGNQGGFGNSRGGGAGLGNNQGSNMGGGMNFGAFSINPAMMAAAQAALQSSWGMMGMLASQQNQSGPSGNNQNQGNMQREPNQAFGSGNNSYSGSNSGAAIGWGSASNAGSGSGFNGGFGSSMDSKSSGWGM

The assay concerns the target TDP-43 (Homo sapiens, UniProt Q13148 1-414). As to the kind of experiment: RNA Bind-n-Seq with designed 260-mer pool; 25 mM Tris-HCl, 150 mM KCl, 3 mM MgCl2, BSA (printed 500 mg/mL), 20 units/mL SUPERase IN; pH not stated; 500 nM RNA pool, 1 h, 4 C; TDP-43 5, 50, 500 nM; high values mean tight binding. To be noted: protein: recombinant; tags: SBP (GST cleaved off with PreScission; pGEX-GST-SBP). The gist of the method:
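Recombinant SBP-tagged TDP-43 at 5, 50 or 500 nM was captured on streptavidin beads, then incubated 1 h at 4 °C with 500 nM of an in vitro-transcribed 260-nt 3′ UTR oligo pool in 25 mM Tris-HCl, 150 mM KCl, 3 mM MgCl2, BSA and SUPERase IN. Bound RNA was washed, eluted with biotin, reverse transcribed, PCR-amplified and sequenced. Binding is R, each oligo's mapped-read-normalized abundance in the bound sample divided by its abundance in input. Duplicates used two independent protein batches.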
With B1, the binding signal was 4.32 R (bound/input frequency ratio).
With B2, the binding signal was 3.58 R (bound/input frequency ratio).
Turning to B3, the binding signal was 3.86 R (bound/input frequency ratio).
With B4 the figure was 7.94 R (bound/input frequency ratio); with B5, 1.66 R (bound/input frequency ratio).
To B6 belongs 6.71 R (bound/input frequency ratio); to B7, 11.2 R (bound/input frequency ratio).
To B8 belongs 4.57 R (bound/input frequency ratio); to B9, 6.61 R (bound/input frequency ratio); to B10, 3.92 R (bound/input frequency ratio).
On to B11, for which the binding signal was 0.335 R (bound/input frequency ratio).
With B12 the figure was 0.602 R (bound/input frequency ratio); with B13, 0.304 R (bound/input frequency ratio).
